These results are taken from ChEMBL document CHEMBL4513216, “Probing the Open Global Health Chemical Diversity Library for Multistage-Active Starting Points for Next-Generation Antimalarials” (ACS Infect Dis, 2020).

The campaign covered roughly 69,000 compounds. About 8,600 (12%) showed an effect of 50% or more. The entries come from a sample that favours strong results as a whole.

This assay concerns Plasmodium berghei. The assay can be described thus: Screen against P. berghei liver stage (PbLuc), transformed with Luciferase, at 10uM. The class given is functional, HepG2. The settings on record: tested at 10 uM.
In the case of `Cc1cc(C)c(CNCC(O)c2ccc(F)c(F)c2)c(C)c1` (stereo not drawn), the INHIBITION is on record as -20.3%. For the molecule `c1ccc(CCc2n[nH]c(C3CCOC3)n2)cc1` (stereo not drawn), the INHIBITION amounted to 21.5%. With `O=C(NCC1(CO)CC1)c1nnn(-c2ccc(F)cc2)c1C1CC1`, the INHIBITION turned out to be 78.2%.

For the molecule `O=C(Cn1cccc(S(=O)(=O)N2CCCC2)c1=O)c1ccccc1Cl`, the INHIBITION is given as 16.6%. For the molecule `Cn1nnnc1SCCNC1CCN(c2ccc3c(c2)OCO3)CC1`, the INHIBITION is recorded as 65%. For the molecule `COCc1ccccc1CNC(=O)CNc1ccccc1C(C)=O`, the INHIBITION came out at -1.79%. `CCn1nccc1CNC(=O)C1CCC1`: the INHIBITION was determined as 21.8%. Consider `CCS(=O)(=O)N1CCC2(CCC2NC(=O)c2ccn(C)c2)CC1` (stereo not drawn), for which the INHIBITION is listed as 8.53%. For `CCCNC(=O)C(C)NC(=O)Nc1ccccc1SC(F)F` (stereo not drawn), the INHIBITION is recorded as 41.5%. Turning to `Cc1noc(C)c1CN1CCn2cc(CN3CCOCC3)nc2C1`, the INHIBITION came to -50%. Under `CCOCCN1CCN(Cc2csc(-c3cnn(C)c3)n2)CC1` stands -22.1%. With `Cc1nc(C)n(CC2CCCN(c3ncnc4ccsc34)C2)n1` (stereo not drawn), the INHIBITION is 83.1%. As to `CN(Cc1ccccn1)C(=O)C(c1ccccc1)N1CCSCC1` (stereo not drawn), the INHIBITION was 33.7%.

Turning to `Cc1ccc(-c2nnn(CCN3C(=O)CCC3=O)n2)cc1`, the INHIBITION is -47.1%.

On to `CC(C)Oc1ncccc1CNC(=O)NC1CCOc2ccccc21` (stereo not drawn), for which the INHIBITION turned out to be 42.9%. Under `O=C(Cc1ccc2c(c1)CCO2)N1CCCCC1Cn1cccn1` (stereo not drawn) stands -35.5%. Under `COc1coc(CN2CCCC3(CCC(=O)N(C4CC4)C3)C2)cc1=O` (stereo not drawn) stands 53.6%.

With `CN1CCOC(CNC(=O)CCCOc2cccc(F)c2)C1` (stereo not drawn), the INHIBITION was -5.2%. Consider `Cc1cc2c(=O)n3c(nc2s1)CCN(C(=O)c1ccn(C)n1)CC3`, for which the INHIBITION is 0.301%. Consider `O=C(c1ncc(F)cc1F)N1CCC(c2ncc[nH]2)CC1`, for which the INHIBITION is reported as 29.4%. For the molecule `Cc1nc(C)n(CC2CCCN(CCc3ccccn3)C2)n1` (stereo not drawn), the INHIBITION came to 53.8%.

Regarding `O=C(c1nc(Cc2c[nH]c3ccccc23)no1)N1CCOCC1`, the INHIBITION worked out at 29.9%. Turning to `COc1ccccc1CC(=O)N1CCC(OCc2cccnc2)CC1`, the INHIBITION was found to be -37.2%. On to `CCn1nccc1CNC(=O)CCC1CCCC1`, for which the INHIBITION is 13%. As for `Cc1nc(C2CCCN(C(=O)CCCn3cccn3)C2)sc1C` (stereo not drawn), the INHIBITION turned out to be -23.9%.

Regarding `CCOCC1CN(c2ccncn2)Cc2cnn(CC3CC3)c21` (stereo not drawn), the INHIBITION is on record as -8.19%.

As to `CNC(=O)C(C)(C)N1CCC[C@H]1C(=O)NCC(C)C`, the INHIBITION stood at 27.2%. Consider `COCCC(=O)N1CCC2(CC1)CC(c1ccccc1)CN(C1CC1)C2` (stereo not drawn), for which the INHIBITION is 14%. On to `CN(Cc1ccco1)[C@@H]1CN(Cc2cccnc2)[C@@H]2CCCO[C@H]12`, for which the INHIBITION came to 55.5%. Turning to `CN1CCOCC2(CCCN(C(=O)c3ccc(-n4cccc4)cc3)C2)C1` (stereo not drawn), the INHIBITION is 50.9%. In the case of `COC(=O)C(NC(=O)CC(C)C)c1cc(F)ccc1F` (stereo not drawn), the INHIBITION was found to be 15.6%.

With `O=C([C@@H]1C[C@@H]2CCN(CCc3ccccc3)C[C@H]2O1)N1CCCC1`, the INHIBITION came out at 50%.

Turning to `COCCN1CCC2(CC1)COc1ccccc1S(=O)(=O)N(C)C2`, the INHIBITION is recorded as -4.32%. On to `CN(CCCNC(=O)c1ccccc1OCC(N)=O)CC(F)(F)F`, for which the INHIBITION amounted to -52.1%. Take `Cc1cc(C(F)(F)F)nc(N2CCN(Cc3nccn3C)CC2)n1`: the INHIBITION is 74%. As for `COc1ccc(Cl)cc1CCNC(=O)NCc1ccncc1`, the INHIBITION is -23.5%. In the case of `Cc1cc(Cl)ccc1C(=O)C1CCCN(Cc2cnc(N(C)C)s2)C1` (stereo not drawn) it was 83%.

For `Cc1cccc(N2CCN(C(=O)Cc3ccccc3O)C(C)C2)n1` (stereo not drawn), the INHIBITION is 6.83%.

Take `Cc1nc(CN2CCCN(C(=O)c3ccn(C)c(=O)c3)CC2)cs1`: the INHIBITION is on record as -12.2%. `COCCN1CCN(Cc2ccc(C(C)=O)cc2)[C@H]2CS(=O)(=O)C[C@H]21`: the INHIBITION worked out at 32.1%. Turning to `CCOCC(=O)N1CC[C@H]2OCC[C@@]2(COc2ncccc2F)C1`, the INHIBITION is -23.4%.

As for `Cc1cc(-c2ccccc2C(=O)O)nc(C2CCCCN2C)n1` (stereo not drawn), the INHIBITION was determined as 59%. Consider `CC(=O)N1C[C@H](NC(=O)c2ccnc(N)c2)[C@@H](C(C)C)C1`, for which the INHIBITION is 19.1%. Regarding `O=C1CCC2(CCN(Cc3ccc(F)cc3)CC2)N1Cc1ccccc1`, the INHIBITION is 46.6%. `Cc1ccc(S(=O)(=O)N2CCC(Cn3cc(C(C)(C)N)nn3)CC2)s1`: the INHIBITION was 61.8%. As to `CN(Cc1ccncc1)C(CO)c1cccc(Br)c1` (stereo not drawn), the INHIBITION is 4.52%. Take `CCC(C)N(Cc1sccc1C)C(=O)c1cc(N)ccn1` (stereo not drawn): the INHIBITION is recorded as 43.9%. `Cc1ccc(NC2COC3(CCN(CC(C)C)CC3)C2)nn1` (stereo not drawn): the INHIBITION amounted to 46.7%. Under `COc1ccc(C(=O)C2CCCN(c3cc(OC)ncn3)C2)c(C)c1` (stereo not drawn) stands 91.8%; under `Cc1noc(C)c1CN(Cc1cccnc1)C1CN2CCC1CC2` (stereo not drawn), 10.3%. Turning to `O=C(NCCSc1ccccc1)[C@H]1CNC[C@H](C(=O)N2CCOCC2)C1`, the INHIBITION was found to be 11.2%. As to `Cn1ccnc1CN1CCc2ncnc(N3CCCC3)c2CC1`, the INHIBITION stood at -78.5%. For the molecule `COc1ccc(C(=O)Nc2ccc3c(c2)C(=O)NC3)cc1Br`, the INHIBITION was determined as -64.3%. As for `Cc1cc(C)nc(NCCCC(=O)NCCn2ccc3ccccc32)n1`, the INHIBITION is reported as 28.5%. In the case of `O=C(C1CCOCC1)N1C[C@H]2CCC[C@@]2(COc2cccnc2)C1` it was 23.6%; in that of `CC[C@@H]1N(CC2CCC2)CCC[C@]12CCC(=O)N2Cc1ccncc1`, -8.51%. In the case of `CC(=O)NCc1nnc2n1CCN(c1ncnc3c1CCC3)CC2` it was 56.1%; in that of `O=S1(=O)NC(=CSCc2ccccc2)Nc2ccccc21`, 38%.

Regarding `CCN1CC2(CC1=O)CN(C(=O)C(C)C)CCN(S(C)(=O)=O)C2` (stereo not drawn), the INHIBITION is 46.7%. For the molecule `CC1CCN(CC(O)CNc2ccccn2)CC1` (stereo not drawn), the INHIBITION was found to be 1.62%. Regarding `CC(C)c1ccccc1OCCNC(=O)N1CCC(CC(N)=O)CC1`, the INHIBITION is reported as 5.76%. Under `CN(C)C[C@@H]1C[C@@H]2CN(C(=O)c3ccoc3)CC[C@@H]2N1CC1CC1` stands 25.7%.

With `COc1cccc2sc(OC3CN(C(=O)C4=COCCO4)C3)nc12`, the INHIBITION was 13.3%. Under `CC(=O)N1CCCC1c1nnn2cc(Nc3ccccc3)ccc12` (stereo not drawn) stands 2.41%. Turning to `CCn1nc(C)c(-c2cncn2Cc2ccccc2CN(C)C)c1C`, the INHIBITION turned out to be 34.1%.

Regarding `COc1ccc(N2CCC(NC(=O)c3sccc3C)CC2)cc1`, the INHIBITION is 45%. In the case of `COCC(=O)N1CCc2nc(NC(C)C)nc(NC(C)C)c2CC1` it was 48.4%. Under `CCc1nc(C2CCCN2CCS(=O)(=O)c2ccccc2)no1` (stereo not drawn) stands 22.007%.
